Source: PubChem BioAssay AID1423 (NMMLSC, 2008)
The campaign covered roughly 220,000 compounds. About 750 (0.34%) were called active. The sample as a whole holds a higher share of actives than the screen did. Unmarked numbers belong to inactive results. Cut-off read from the data, not from the text of the source: active = response below about 60% or above about 140%; inactive = in between.

These compounds were tested against Guanine nucleotide-binding protein G(o) subunit alpha (Homo sapiens) (UniProt P09471) (assay: compounds changing RGS8 association with Galphao – biochemical, multiplexed bead flow cytometry, primary screen (AID 1423;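 note: Galphao activated as the GDP aluminium fluoride complex binding bead-coupled RGS8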)). Settings: at 10 µM, actives lie on both sides.
Chain of Guanine nucleotide-binding protein G(o) subunit alpha (Homo sapiens) (P09471 whole entry, looked up): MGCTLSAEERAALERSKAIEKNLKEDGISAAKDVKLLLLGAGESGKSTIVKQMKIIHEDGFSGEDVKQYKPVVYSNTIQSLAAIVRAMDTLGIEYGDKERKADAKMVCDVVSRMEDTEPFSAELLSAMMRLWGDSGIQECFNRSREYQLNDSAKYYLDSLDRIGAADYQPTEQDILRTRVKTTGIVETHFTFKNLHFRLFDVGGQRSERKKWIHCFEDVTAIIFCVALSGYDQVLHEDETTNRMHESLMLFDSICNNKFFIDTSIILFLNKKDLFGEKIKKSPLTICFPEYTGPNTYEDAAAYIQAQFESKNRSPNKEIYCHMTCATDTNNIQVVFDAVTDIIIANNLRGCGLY

SMILES | response (percent of control binding)
COc1ccccc1-n1c(-c2cc(-c3ccco3)[nH]n2)n[nH]c1=S | 6.3% (active)
CCSc1nc(C)c(CCOc2cccc(C)c2)c(=O)[nH]1 | 101%
O=C(CSc1nc2ccc(Nc3nc(N4CCOCC4)nc(N4CCOCC4)n3)cc2s1)NCc1ccco1 | 98.3%
Cc1nc(N2CCOCC2)nc2c1CCCC2 | 99.2%
COCCCN1C(=O)C(=O)/C(=C(/O)c2ccc3c(c2)CC(C)O3)C1c1cccnc1 (stereo not drawn) | 89.7%
CC(C)(C)C1C/C(=C/c2ccco2)C(=O)/C(=C/c2ccco2)C1 (stereo not drawn) | 97.5%
COc1cc(/C=C(/NC(=O)c2ccc(Cl)cc2Cl)C(=O)O)cc(OC)c1OC | 75.5%
CCCc1ccc(C(=O)[C@@H]2[C@@H](C(C)=O)N3c4ccc(F)cc4C=C[C@@H]3[C@@]23C(=O)Nc2ccccc23)cc1 | 94.4%
O=C(COC(=O)/C=C/c1ccc2c(c1)OCO2)NC1CCS(=O)(=O)C1 (stereo not drawn) | 99.8%
CCC(=O)N1CCC(C(N)=O)(N2CCCCC2)CC1 | 163% [activator] (active)
O=[N+]([O-])c1ccccc1Nc1ccc(O)cc1 | 102%
COc1cc(OC)cc(C(=O)NCCSCc2ccco2)c1 | 97.9%
COc1ccc(NC(=S)N2CCc3cc(OC)c(OC)cc3C2)cc1 | 103%
COc1ccc(N=C(C)c2sc3ccccc3c2O)cc1 | 97.2%
O=C(CN1CCOCC1)Nc1ccccc1 | 145% [activator] (active)
COc1cc(C2/C(=C(\O)c3ccc4c(c3)CC(C)O4)C(=O)C(=O)N2Cc2ccco2)ccc1O (stereo not drawn) | 12.8% (active)
O=C(CSc1nnc2n1CCCN2)c1ccccc1 | 104%
O=C(CSc1nnc(-c2cccs2)n1Cc1ccccc1)N1CCc2ccccc2C1 | 97%
CC(NC(=O)C1CCC(CNc2c(N3CCOCC3)c(=O)c2=O)CC1)c1ccccc1 (stereo not drawn) | 99.7%
CC(=O)c1cccc(-n2nnnc2SCC(=O)NNC(=O)C2CCCCC2)c1 | 91.2%
CCCCC(CC(C)O)c1n[nH]c(=S)n1-c1ccccc1 (stereo not drawn) | 108%
C[C@@H]1NC(=O)c2cc([N+](=O)[O-])cc(F)c2NCCC[C@@H](C(N)=O)NC(=O)[C@H](CC(N)=O)NC1=O | 100%
S=c1[nH]nc(CSCc2ccc(Cl)cc2Cl)n1-c1ccccc1 | 92.7%
CCOC(=O)C1C(c2ccc(Cl)cc2)NC(=S)NC1(O)C(F)(F)F (stereo not drawn) | 102%

SMILES | response (percent of control binding)
CCc1nn(-c2cc(Oc3cccc4ccccc34)nc(-c3ccccc3)n2)c(N)c1C#N | 105%
COc1ccccc1CCNC(=O)CSc1nnc2ccc(-c3cccnc3)nn12 | 92.2%
Cc1ccc(Cn2c(SCC(=O)N/N=C/c3ccccc3OCC(=O)O)nc3ccccc32)cc1 | 104%
O=C(CN1CCOCC1)Nc1ccc(NC(=O)CN2CCOCC2)c(Cl)c1 | 100%
CCOC(=O)c1c(/N=C/C2C(=O)CC(C)(C)CC2=O)sc(C)c1C | 113%
COc1ccc(C2=NOC(COC(=O)c3ccc4ccccc4n3)C2)cc1 (stereo not drawn) | 101%
Cc1ccc(S(=O)(=O)N2CCOCC2)cc1C(=O)NC(=S)N(Cc1ccccc1)C(C)C | 96.3%
COc1ccc(CNC(=O)C2CCC(CNc3c(N4CCOCC4)c(=O)c3=O)CC2)cc1 (stereo not drawn) | 103%
CC(C)(C)NC(=O)NC(=O)COC(=O)Cc1c(F)cccc1Cl | 99.5%
CCCCCN(C(=O)NC(=O)Nc1cccc(C)c1C)S(C)(=O)=O | 102%
CCn1c(CSCc2c(Cl)cccc2Cl)n[nH]c1=S | 55.5% (active)
Cc1nc2cc(NC(=O)NC3CC3)ccc2n1C | 103%
CCOC(=O)C1=C(c2ccccc2)N=C2SCC(=O)N2C1c1ccc(O)c(OC)c1 (stereo not drawn) | 144% [activator] (active)
O=C(Nc1nnc(Cc2ccc(Cl)cc2)s1)c1ccncc1 | 101%
NS(=O)(=O)c1ccc(CCNC(=O)c2ccc(Cl)cc2[N+](=O)[O-])cc1 | 102%
NC(=O)C1(N2CCCCC2)CCN(C(=S)Nc2ccc(Cl)cc2)CC1 | 129%
COc1ccc(-c2nc3cnccn3c2NC(C)(C)CC(C)(C)C)cc1O | 98.8%
Oc1ccc(N=Nc2nccs2)c(O)c1 | 6.26% (active)
Cc1cc(C)cc(N(CC(=O)Nc2c(C)n(C)n(-c3ccccc3)c2=O)S(C)(=O)=O)c1 | 1.54% (active)
Cc1ccc(N2C(=O)C(Cc3ccccc3)NC2=S)cc1 (stereo not drawn) | 102%
C=CCn1c(Cn2nnc3ccccc32)nnc1SCC(=O)N/N=C/c1cc(Br)cc(OC)c1O | 5.17% (active)
OC(c1nc2ccccc2[nH]1)C(O)C(O)C(O)c1nc2ccccc2[nH]1 (stereo not drawn) | 100%
COc1ccc(C(=O)COC(=O)COc2ccc(C)c(C)c2)cc1 | 102%
O=C1CCC/C(=N\NC(=O)NC2CCCCC2)C1 | 100%
